# According to PubChem BioAssay AID1159580 (chemical genetic matrix, 2015):
# Where “and” joins values, the source holds several entries; their conditions need not be identical. Identical values can stand only once. Among all 5,500 compounds or so, about 2,000 (36%) were called active. About 18% were inconclusive and are not listed. Some of the results follow. A number with no mark means an inactive call. Cut-off read from the data, not from the text of the source: active = normalized growth mostly below about 0.91 (no sharp cut-off); inconclusive = no clear call, values can overlap the other calls; inactive = mostly above about 0.92.
# Assay: chemical genetic growth profiling, strain panel (AID 1159580);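 note: tested at 20 µM; growth read once vehicle control cultures reached saturation at 30 °C; 1 = growth at the plate median or of vehicle wells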
# Conditions: S. cerevisiae deletion strains, growth OD
smiles,measurement,setting,value
COC(=O)c1c(OC)cc2c(c1C)Oc1c(Cl)c(O)c(Cl)c(C)c1C(=O)O2,normalized growth,"locus YAL013W, strain DEP1, stronger effect = lower value",0.879 (active)
same,normalized growth,"locus YAL021C, strain ccr4, stronger effect = lower value",0.99
same,normalized growth,"locus YAL026C, strain drs2, stronger effect = lower value",0.99
same,normalized growth,"locus YAL030W, strain snc1, stronger effect = lower value",0.977
same,normalized growth,"locus YBL061C, strain skt5, stronger effect = lower value",0.993
same,normalized growth,"locus YBR009C, strain hhf1, stronger effect = lower value",0.993
same,normalized growth,"locus YBR021W, strain FUR4, stronger effect = lower value",1.02
same,normalized growth,"locus YBR023C, strain chs3, stronger effect = lower value",0.988
same,normalized growth,"locus YBR171W, strain sec66, stronger effect = lower value",0.985
same,normalized growth,"locus YBR229C, strain ROT2, stronger effect = lower value",0.909 (active)
same,normalized growth,"locus YBR231C, strain swc5, stronger effect = lower value",0.989
same,normalized growth,"locus YBR279W, strain paf1, stronger effect = lower value",0.992
same,normalized growth,"locus YCL011C, strain gbp2, stronger effect = lower value",0.986
same,normalized growth,"locus YCL016C, strain dcc1, stronger effect = lower value",0.99
same,normalized growth,"locus YCL029C, strain bik1, stronger effect = lower value",0.925
same,normalized growth,"locus YCL069W, strain vba3, stronger effect = lower value",1
same,normalized growth,"locus YCR088W, strain abp1, stronger effect = lower value",0.975
same,normalized growth,"locus YDL005C, strain med2, stronger effect = lower value",1
same,normalized growth,"locus YDL035C, strain GPR1, stronger effect = lower value",0.906
same,normalized growth,"locus YDL040C, strain nat1, stronger effect = lower value",0.98
same,normalized growth,"locus YDL074C, strain BRE1, stronger effect = lower value",0.838
same,normalized growth,"locus YDL101C, strain DUN1, stronger effect = lower value",0.912
same,normalized growth,"locus YDL134C, strain PPH21, stronger effect = lower value",0.935
same,normalized growth,"locus YDL185W, strain tfp1, stronger effect = lower value",0.937
same,normalized growth,"locus YDL192W, strain arf1, stronger effect = lower value",0.949
same,normalized growth,"locus YDR001C, strain nth1, stronger effect = lower value",0.986
same,normalized growth,"locus YDR069C, strain doa4, stronger effect = lower value",0.968
same,normalized growth,"locus YDR101C, strain arx1, stronger effect = lower value",0.965
same,normalized growth,"locus YDR137W, strain rgp1, stronger effect = lower value",0.946
same,normalized growth,"locus YDR150W, strain NUM1, stronger effect = lower value",0.896 (active)
same,normalized growth,"locus YDR159W, strain sac3, stronger effect = lower value",0.963
same,normalized growth,"locus YDR162C, strain NBP2, stronger effect = lower value",0.82 (active)
same,normalized growth,"locus YDR195W, strain ref2",1.09
same,normalized growth,"locus YDR297W, strain sur2, stronger effect = lower value",0.981
same,normalized growth,"locus YDR318W, strain mcm21, stronger effect = lower value",0.924
same,normalized growth,"locus YDR334W, strain swr1, stronger effect = lower value",1.01
same,normalized growth,"locus YDR335W, strain msn5, stronger effect = lower value",1
same,normalized growth,"locus YDR388W, stronger effect = lower value",0.947
same,normalized growth,"locus YDR392W, strain spt3, stronger effect = lower value",0.965
same,normalized growth,"locus YDR502C, strain sam2, stronger effect = lower value",0.919 (active)
same,normalized growth,"locus YEL003W, strain gim4, stronger effect = lower value",0.986
same,normalized growth,"locus YEL037C, strain rad23, stronger effect = lower value",0.991
same,normalized growth,"locus YEL061C, strain CIN8 (second series), stronger effect = lower value",0.988
same,normalized growth,"locus YEL061C, strain CIN8, stronger effect = lower value",0.931
same,normalized growth,"locus YER015W, strain faa2, stronger effect = lower value",0.991
same,normalized growth,"locus YER016W, strain bim1, stronger effect = lower value",0.988
same,normalized growth,"locus YER110C, stronger effect = lower value",0.929
same,normalized growth,"locus YER111C, strain swi4, stronger effect = lower value",0.991
same,normalized growth,"locus YER155C, strain BEM2 (second series), stronger effect = lower value",0.997
same,normalized growth,"locus YER155C, strain BEM2, stronger effect = lower value",0.949
same,normalized growth,"locus YER167W, strain BCK2, stronger effect = lower value",0.932
same,normalized growth,"locus YFR010W, strain ubp6, stronger effect = lower value",0.982
same,normalized growth,"locus YGL078C, strain dbp3, stronger effect = lower value",1
same,normalized growth,"locus YGL086W, strain mad1, stronger effect = lower value",0.954
same,normalized growth,"locus YGL167C, strain pmr1, stronger effect = lower value",0.954
same,normalized growth,"locus YGL173C, strain kem1, stronger effect = lower value",0.985
same,normalized growth,"locus YGL227W, strain vid30, stronger effect = lower value",0.991
same,normalized growth,"locus YGL240W, strain doc1, stronger effect = lower value",0.993
same,normalized growth,"locus YGL248W, strain PDE1, stronger effect = lower value",0.932
same,normalized growth,"locus YGL253W, strain hxk2, stronger effect = lower value",0.997
same,normalized growth,"locus YGR078C, strain PAC10, stronger effect = lower value",0.886
same,normalized growth,"locus YGR135W, strain pre9, stronger effect = lower value",0.917
same,normalized growth,"locus YGR229C, strain SMI1, stronger effect = lower value",0.852
same,normalized growth,"locus YGR252W, strain gcn5, stronger effect = lower value",1.04
same,normalized growth,"locus YHR013C, strain ard1, stronger effect = lower value",1.03
same,normalized growth,"locus YHR027C, strain rpn1, stronger effect = lower value",0.997
same,normalized growth,"locus YHR030C, strain SLT2, stronger effect = lower value",0.951 and 0.911
same,normalized growth,"locus YHR079C, strain IRE1 (second series), stronger effect = lower value",0.943
same,normalized growth,"locus YHR079C, strain IRE1, stronger effect = lower value",0.939
same,normalized growth,"locus YHR094C, strain hxt1, stronger effect = lower value",0.948
same,normalized growth,"locus YHR129C, strain ARP1, stronger effect = lower value",0.955
same,normalized growth,"locus YHR142W, strain chs7, stronger effect = lower value",0.994
same,normalized growth,"locus YHR200W, strain rpn10, stronger effect = lower value",0.938
same,normalized growth,"locus YIL066C, strain RNR3, stronger effect = lower value",0.899
same,normalized growth,"locus YIL073C, strain SPO22, stronger effect = lower value",0.969
same,normalized growth,"locus YIL125W, strain kgd1, stronger effect = lower value",0.986
same,normalized growth,"locus YIR030C, strain dcg1, stronger effect = lower value",0.925 (active)
same,normalized growth,"locus YJL092W, strain hpr5, stronger effect = lower value",0.98
same,normalized growth,"locus YJL095W, strain BCK1 (second series), stronger effect = lower value",1
same,normalized growth,"locus YJL095W, strain BCK1, stronger effect = lower value",0.903 and 0.92
same,normalized growth,"locus YJL115W, strain asf1, stronger effect = lower value",1
same,normalized growth,"locus YJL129C, strain trk1, stronger effect = lower value",0.949
same,normalized growth,"locus YJL134W, strain LCB3, stronger effect = lower value",0.922 (active)
same,normalized growth,"locus YJL154C, strain vps35, stronger effect = lower value",0.97
same,normalized growth,"locus YJL164C, strain tpk1, stronger effect = lower value",0.983
same,normalized growth,"locus YJL166W, strain qcr8, stronger effect = lower value",0.974
same,normalized growth,"locus YJL168C, strain set2, stronger effect = lower value",0.931 (active)
same,normalized growth,"locus YJL187C, strain SWE1 (second series), stronger effect = lower value",0.916
same,normalized growth,"locus YJL187C, strain SWE1, stronger effect = lower value",0.984
same,normalized growth,"locus YJR043C, strain POL32, stronger effect = lower value",0.977
same,normalized growth,"locus YJR066W, strain TOR1, stronger effect = lower value",0.867
